Screening results deposited in PubChem by The Scripps Research Institute Molecular Screening Center.
ULK1 primary – inhibitors of human ULK1 kinase | AlphaScreen Atg13 phosphorylation by ULK1, luminescence | inhibition, % at 5.96 µM | actives 1.9% (n = 30,000); in the data active = inhibition above about 43%;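 also: 0% = median of compound wells and 100% = no enzyme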
ASK1 inh – human ASK1 kinase inhibition, primary screen; AlphaScreen MKK6 phosphorylation by ASK1, luminescence; actives 0.99% (n = 22,000); inhibition, % at 7.44 µM; in the data active = inhibition above about 35%;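 also: 0% = median of compound wells and 100% = no enzyme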
An asterisk follows results filed as active; · = no result given. Only some compounds are listed: those with a hit (about 2.5% of all), similar ones and a draw of the others.

SMILES	ULK1 primary	ASK1 inh
Fc1ccc(-c2n[nH]c3ccc(-c4ncn[nH]4)cc23)cc1	71.3*	-69.1
CN(C)C(=O)c1cc(-c2cn[nH]n2)ccc1NC(=O)C1COc2ccc(F)cc2C1 (stereo unspecified)	3.0	12.3
c1ccc(OCCNc2nc(Nc3ccc4ncccc4c3)nc3nc[nH]c23)cc1	27.6	10.3
COc1cc(Nc2cc(C)nc(Nc3cccnc3)n2)cc(OC)c1OC	45.4*	21.6
c1cncc(Nc2nc(NC3CC3)c3[nH]cnc3n2)c1	59.8*	-44.6
O=C(Nc1nc2c(s1)CN(Cc1ccccc1)CC2)C1CCCCC1	0.1	·
COc1ccccc1OCc1nc2ccc(-c3ccnc(N)n3)cc2[nH]1	47.6*	-1.4
O=C(c1cccc(Nc2nccc(-c3ccc4nc(C5CC5)[nH]c(=O)c4c3)n2)c1)N1CCCC1	80.3*	-25.9
c1ccc(Nc2nc(NC3CC3)c3[nH]cnc3n2)nc1	-8.9	-10.5
O=C(Nc1ccc(N2CCOCC2)cc1)c1ccc2nc(Nc3ccc(N4CCOCC4)cc3)sc2c1	1.6	6.0
Fc1cc(-c2nc(Nc3cccc(CN4CCOCC4)c3)ncc2F)cc(N2CCOCC2)c1	45.0*	10.4
Cc1nc(C)n(-c2ccc(Nc3cc4cc(-c5cn[nH]c5)ccc4cn3)cc2)n1	81.2*	-35.1
COc1cc2nc(Nc3ccccc3)nc(Nc3ccccc3)c2cc1OC	-12.5	15.8
Cc1cc(NC2CC2)nc(N2CCC(N3CCOCC3)CC2)n1	-1.5	-12.8
O=Cc1ccc(O)c(O)c1O	88.6*	·
CC(=O)N1CCN(c2ccc(NC(=O)S(=O)(=O)c3ccccc3)cc2)CC1	2.3	·
Cc1onc(-c2nc(Nc3ccc(-n4cnc(N5CCOCC5)n4)cc3)ncc2Cl)c1-c1cnn(C)c1	-22.2	14.4
CC(=O)Nc1ccc(NC(=O)c2cccc(-c3ccc(C(=O)NC4CC4)cc3)c2)cc1	46.9*	9.0
Cc1ccc(-c2ncn(-c3ccc(Nc4nccc(-c5cc(F)cc(N(C)C)c5)n4)cc3)n2)cn1	-24.8	-14.8
C=CCOCCOc1cc(-c2cn[nH]c2)ccc1NC(=O)C1COc2ccc(OC)cc2C1 (stereo unspecified)	17.6	68.9*
CCNc1nc(NCc2cccc(C(F)(F)F)c2)c2[nH]cnc2n1	2.1	9.2
COc1ccc(-c2nc3c(Nc4ccc(NC(C)=O)cc4)ncnc3n2C(C)C)cn1	6.5	-8.6
N[C@H](Cc1ccc(Br)cc1)C(=O)N1CCC(Nc2ccc3[nH]ncc3c2)CC1	12.9	-6.5
NC(c1ccc(Nc2nccc(-c3cccc(Nc4ccccc4)c3)n2)cc1)C(F)(F)F (stereo unspecified)	-37.6	-19.1
CCCNC(=O)C1CCN(c2ccc(Nc3cccc(N(C)C)c3)nn2)CC1	3.6	-9.8
SMILES	ULK1 primary	ASK1 inh
O=Cc1c(C(=O)O)[nH]c2ccc(F)cc12	2.0	·
c1cnc2ccc(Nc3nccc(NC4CC4)n3)cc2c1	0.4	-1.4
Cc1cc(O)c(C(c2ccncc2)N2CCC(C)CC2)c(=O)n1Cc1ccco1 (stereo unspecified)	7.6	·
COc1cc2nc(Nc3ccc4ncccc4c3)nc(NCc3cccc(C(F)(F)F)c3)c2cc1OC	-22.1	-0.4
COc1cccc(CNC(=O)c2c(C)nc3ccc(-c4ccnc(N)n4)cn23)c1	11.1	4.8
COc1cc(N2CCOCC2)ccc1Nc1cc(Nc2ccccc2S(=O)(=O)NC(C)C)c(C(F)(F)F)cn1	28.8	9.8
CC(C)n1cnc2c(Nc3ccc4c(c3)OCO4)nc(N3CCC(N4CCOCC4)CC3)nc21	22.6	10.0
CCn1cc(C(=O)O)c(=O)c2cc(F)c(N/N=C\c3cc(Br)ccc3O)cc21	-7.3	·
CCNc1nc(Nc2ccc(N3CCOCC3)cc2)c2cc(OC)c(OC)cc2n1	6.9	43.1*
CC(C)CNC(=O)C(=O)NCc1ccc2c(c1)OCO2	-19.9	·
Cc1cc([N+](=O)[O-])cc([N+](=O)[O-])c1C(N)=O	7.0	·
FC(F)(F)c1ccc(Cn2cnc3c(NC4CC4)nc(Nc4ccc(N5CCOCC5)cc4)nc32)cc1	-10.9	21.2
O=C(NCCCN1CCCC1=O)c1cccc(N2CCc3ccccc3C2)c1	-5.4	-1.9
CNC(=O)c1ccccc1Nc1cc(Nc2ccc3c(c2)CC(=O)N3C)ncc1C(F)(F)F	83.8*	-4.8
Cc1cc(NCCCN2CCOCC2)nc(Nc2ccc(OC(F)(F)F)cc2)n1	4.0	-26.3
OCC1CCCN1c1nc(Nc2ccc(N3CCOCC3)cc2)c2ncn(C3CCCCC3)c2n1 (stereo unspecified)	52.9*	30.0
O=C(Nc1ccc(N2CCOCC2)cc1)c1cnc(N2CCN(c3ccccn3)CC2)s1	-6.3	0.5
OCCCNc1cc(-c2ccccn2)nc(-c2cccnc2)n1	2.4	·
NNC(=O)CNC(=O)/C=C/c1ccco1	0.3	·
COc1ccc(CCNc2cc(C)nc(Nc3ccc(N4CCOCC4)cc3)n2)cc1	2.1	32.2
c1ccc(Nc2ccnc(N3CCN(Cc4ccc5c(c4)OCO5)CC3)n2)cc1	-16.6	8.6
CNC(=O)c1cc(F)ccc1Nc1cc(Nc2ccc(N3CCOCC3)cc2OC)ncc1C(F)(F)F	84.2*	17.0
O=C(Nc1ccc2[nH]ncc2c1)C1CCNC1 (stereo unspecified)	12.1	-9.1
